Assay results as given in publication PMC5540273 (PLoS ONE, 2017).

test system: ULK3; conditions: concentration: 1 μM, replicates: in singlicate; n = 1
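Further: KINOMEscan kinase panel screen.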

SMILES	%Inh [%]
CC(C)(C)n1cnc2c(N)ncnc21 [SKF-97359]	0
Cc1cccc(Cn2ccn3c(=O)cc(N4CCOCC4)nc23)c1 [GSK2297542]	10
c1ccc(-c2cc(-c3c[nH]nc3-c3ccccn3)ccn2)cc1 [GW576604]	0
O=C(Nc1cccc(-c2nn3ncccc3c2-c2ccnc(Nc3cccc(C(F)(F)F)c3)n2)c1)c1c(F)cccc1F [GSK299495]	7
COc1cc2c(cc1OC[C@@H](O)CO)ncc1c3ccc(C#N)cc3[nH]c21	50
N#Cc1ccc(-c2cc(-c3c[nH]nc3-c3ccccn3)ccn2)cc1 [GW693028]	6
Fc1ccc(-c2ncn(CCCN3CCOCC3)c2-c2ccccn2)cc1 [SB-211742]	0
COc1ccc(Nc2nccc(N3CCC(NC(=O)Nc4cccc(C(C)=O)c4)C3)n2)cc1 (stereo not drawn) [GSK1379731]	16
Cn1cc(-c2ccc3c(c2)CCN3C(=O)Cc2ccccc2Cl)c2c(N)ncnc21 [GSK2608885]	6
CNc1ncnc2[nH]ncc12 [SKF-18355]	14
Cc1cccc(-c2nc(Nc3ccc4ncsc4c3)c3ccccc3n2)n1 [GW867588]	2
[2H]C([2H])(c1cccc(C(F)(F)F)c1C)n1ccn2c(=O)nc(N3CCOCC3)cc12 [GSK2336394]	8
Cc1c2ccc(N(C)c3ccnc(Nc4cccc(S(N)(=O)=O)c4)n3)cc2nn1Cc1ccccc1.Cl.Cl [GW787226]	6
O=C(c1ccc(-c2cc(-c3c[nH]nc3-c3ccccn3)ccn2)cc1)N1CCOCC1 [GW812171]	3
CCn1cnc2c(N)ncnc21 [GW345098]	0
Cl.Nc1ncnc2occ(-c3ccc(NC(=O)Nc4cc(C(F)(F)F)ccc4F)cc3)c12 [SB-707548]	19
CC(=O)Nc1ccc(COc2ccc(Nc3ccnc4cc(-c5ccccn5)ccc34)cc2)cc1.Cl [GW440148]	3
Cc1nnc(-c2ccc3occ(-c4ccc(C(C)O)cc4)c3c2)o1 (stereo not drawn)	6

SMILES	%Inh [%]
Cc1nnc(-c2ccc3ncc(-c4ccc(S(C)=O)cc4)n3c2)o1 (stereo not drawn)	5
c1ccc(-c2n[nH]cc2-c2ccnc3ccccc23)nc1 [GW271431]	1
CCCCCc1nc2c(N)ncnc2n1CCCCC [SKF-97255]	11
CN1c2ccc(CNc3ccc(F)cc3)cc2-c2c(cnn2C)S1(=O)=O	0
NCC(NC(=O)c1cc(-c2cn[nH]c2)c(-c2ccnc3[nH]ccc23)s1)c1ccccc1.O=C(O)C(F)(F)F.O=C(O)C(F)(F)F (stereo not drawn) [GSK1325775]	14
O=C(Nc1n[nH]c2cc(-c3cccc(F)c3)ccc12)C1CC1 [SB-735464]	29
COc1ccc(COc2cc(-n3cnc4ccccc43)sc2C(N)=O)cc1 [GSK1024304]	0
CN(C(=O)c1ccc(-c2cc(-c3c[nH]nc3-c3ccccn3)ccn2)cc1)C1CCOCC1 [GW810083]	12
O=c1cc(N2CCOCC2)nc2n(Cc3cccc(Cl)c3Cl)c(C3CC3)nn12 [GSK2358994]	0
COc1cc2ncn(-c3cc(OCc4sccc4Cl)c(C(N)=O)s3)c2cc1OC [GSK448459]	19
CCc1ccnc(/C=C/c2n[nH]c3cc(Sc4ccccc4C(=O)NC)ccc23)c1	9
CSc1ccc(-c2cc3ncnc(SCC(=O)O)c3s2)cc1	0
COc1ccc(Nc2nccc(N3CCC(NC(=O)Nc4cc(C)ccc4C)C3)n2)cc1 (stereo not drawn) [GSK1379741]	12
Cc1c(Cn2c(C)nn3c(=O)cc(N4CCOC(C)C4)nc23)cccc1C(F)(F)F (stereo not drawn) [GSK2344444]	15
O=C1NC(=O)C(N2CCc3ccccc32)=C1c1cccc(Cl)c1 [SB-408010]	14
Cn1ccc2ncnc(Oc3ccc(NC(=O)Nc4ccncc4)c(Cl)c3)c21	0
O=C(NOCC1CC1)c1ccc(F)c(F)c1Nc1ccc(I)cc1Cl	0
Cc1ccc(NC(=O)c2ccnc(N3CCN(C)CC3)c2)cc1-c1ccc(C(=O)NCC2CC2)cc1 [GW775604]	0

test system: T1, VEGFR2; conditions: concentration: 1 μM, replicates: in singlicate; n = 1
T1 construct: gene KDR

SMILES	%Inh [%]
CC(C)(C)n1cnc2c(N)ncnc21 [SKF-97359]	0
Cc1cccc(Cn2ccn3c(=O)cc(N4CCOCC4)nc23)c1 [GSK2297542]	0
c1ccc(-c2cc(-c3c[nH]nc3-c3ccccn3)ccn2)cc1 [GW576604]	0
O=C(Nc1cccc(-c2nn3ncccc3c2-c2ccnc(Nc3cccc(C(F)(F)F)c3)n2)c1)c1c(F)cccc1F [GSK299495]	29
COc1cc2c(cc1OC[C@@H](O)CO)ncc1c3ccc(C#N)cc3[nH]c21	19
N#Cc1ccc(-c2cc(-c3c[nH]nc3-c3ccccn3)ccn2)cc1 [GW693028]	0
Fc1ccc(-c2ncn(CCCN3CCOCC3)c2-c2ccccn2)cc1 [SB-211742]	0
COc1ccc(Nc2nccc(N3CCC(NC(=O)Nc4cccc(C(C)=O)c4)C3)n2)cc1 (stereo not drawn) [GSK1379731]	0
Cn1cc(-c2ccc3c(c2)CCN3C(=O)Cc2ccccc2Cl)c2c(N)ncnc21 [GSK2608885]	82
CNc1ncnc2[nH]ncc12 [SKF-18355]	1
Cc1cccc(-c2nc(Nc3ccc4ncsc4c3)c3ccccc3n2)n1 [GW867588]	6
[2H]C([2H])(c1cccc(C(F)(F)F)c1C)n1ccn2c(=O)nc(N3CCOCC3)cc12 [GSK2336394]	0
Cc1c2ccc(N(C)c3ccnc(Nc4cccc(S(N)(=O)=O)c4)n3)cc2nn1Cc1ccccc1.Cl.Cl [GW787226]	99.2
O=C(c1ccc(-c2cc(-c3c[nH]nc3-c3ccccn3)ccn2)cc1)N1CCOCC1 [GW812171]	0
CCn1cnc2c(N)ncnc21 [GW345098]	0
Cl.Nc1ncnc2occ(-c3ccc(NC(=O)Nc4cc(C(F)(F)F)ccc4F)cc3)c12 [SB-707548]	99.8
CC(=O)Nc1ccc(COc2ccc(Nc3ccnc4cc(-c5ccccn5)ccc34)cc2)cc1.Cl [GW440148]	99.6
Cc1nnc(-c2ccc3occ(-c4ccc(C(C)O)cc4)c3c2)o1 (stereo not drawn)	0

SMILES	%Inh [%]
Cc1nnc(-c2ccc3ncc(-c4ccc(S(C)=O)cc4)n3c2)o1 (stereo not drawn)	0
c1ccc(-c2n[nH]cc2-c2ccnc3ccccc23)nc1 [GW271431]	12
CCCCCc1nc2c(N)ncnc2n1CCCCC [SKF-97255]	0
CN1c2ccc(CNc3ccc(F)cc3)cc2-c2c(cnn2C)S1(=O)=O	0
NCC(NC(=O)c1cc(-c2cn[nH]c2)c(-c2ccnc3[nH]ccc23)s1)c1ccccc1.O=C(O)C(F)(F)F.O=C(O)C(F)(F)F (stereo not drawn) [GSK1325775]	18
O=C(Nc1n[nH]c2cc(-c3cccc(F)c3)ccc12)C1CC1 [SB-735464]	12
COc1ccc(COc2cc(-n3cnc4ccccc43)sc2C(N)=O)cc1 [GSK1024304]	0
CN(C(=O)c1ccc(-c2cc(-c3c[nH]nc3-c3ccccn3)ccn2)cc1)C1CCOCC1 [GW810083]	0
O=c1cc(N2CCOCC2)nc2n(Cc3cccc(Cl)c3Cl)c(C3CC3)nn12 [GSK2358994]	0
COc1cc2ncn(-c3cc(OCc4sccc4Cl)c(C(N)=O)s3)c2cc1OC [GSK448459]	0
CCc1ccnc(/C=C/c2n[nH]c3cc(Sc4ccccc4C(=O)NC)ccc23)c1	99.9
CSc1ccc(-c2cc3ncnc(SCC(=O)O)c3s2)cc1	0
COc1ccc(Nc2nccc(N3CCC(NC(=O)Nc4cc(C)ccc4C)C3)n2)cc1 (stereo not drawn) [GSK1379741]	0
Cc1c(Cn2c(C)nn3c(=O)cc(N4CCOC(C)C4)nc23)cccc1C(F)(F)F (stereo not drawn) [GSK2344444]	0
O=C1NC(=O)C(N2CCc3ccccc32)=C1c1cccc(Cl)c1 [SB-408010]	6
Cn1ccc2ncnc(Oc3ccc(NC(=O)Nc4ccncc4)c(Cl)c3)c21	1
O=C(NOCC1CC1)c1ccc(F)c(F)c1Nc1ccc(I)cc1Cl	0
Cc1ccc(NC(=O)c2ccnc(N3CCN(C)CC3)c2)cc1-c1ccc(C(=O)NCC2CC2)cc1 [GW775604]	0
